What all share (experiment): glycan array binding signal (z-score within array); higher = stronger binding
What all share (conditions): glycan notation: IUPAC condensed, linker removed; mutation: R85A

The target of assay [1] is Fuc(a1-2)Gal(b1-3)GlcNAc(b1-2)Man(a1-3)[Fuc(a1-2)Gal(b1-3)GlcNAc(b1-2)Man(a1-6)]Man(b1-4)GlcNAc(b1-4)GlcNAc. The method, boiled down: (§1)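 Glycan array data were curated from 3228 arrays in the Consortium for Functional Glycomics database and kept only where the protein sequence was available. Glycan names were converted to IUPAC-condensed notation, and columns mapping to the same glycan were averaged. The binding signal is a within-array Z-score, averaged across arrays of the same protein sequence at different concentrations or buffers and across linkers. Negative Z-scores can be read as non-binding.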

The next assay concerns the target Fuc(a1-2)Gal6S(b1-4)Glc. The gist of the method: as §1
Assay [2] concerns the target Fuc(a1-2)[Gal(a1-3)]Gal(b1-3)GlcNAc(b1-2)Man(a1-3)[Fuc(a1-2)[Gal(a1-3)]Gal(b1-3)GlcNAc(b1-2)Man(a1-6)]Man(b1-4)GlcNAc(b1-4)GlcNAc. The method, boiled down:
as §1

For assay [3], the target named is Fuc(a1-2)[Gal(a1-3)]Gal(b1-4)GlcNAc. The method, boiled down: as §1
For assay [4], the target named is Fuc(a1-3)[Gal(b1-4)]Glc6S. The gist of the method:
as §1

Assay [5] concerns the target Fuc(a1-3)[Gal(b1-4)]GlcNAc(b1-3)Gal(b1-3)[Fuc(a1-4)]GlcNAc. The gist of the method: as §1
A further assay concerns the target Gal(a1-3)Gal(b1-4)Glc. The gist of the method: as §1
The target of another assay is Gal(a1-4)Gal(b1-4)Glc. The gist of the method:
as §1

The target in assay [6] is Gal(b1-3)Gal(b1-4)GlcNAc(b1-2)Man(a1-3)[Gal(b1-3)Gal(b1-4)GlcNAc(b1-2)Man(a1-6)]Man(b1-4)GlcNAc(b1-4)GlcNAc. The gist of the method:
as §1

Assay [7] has as its target Gal(b1-3)GlcNAc(b1-2)Man(a1-3)[Gal(b1-3)GlcNAc(b1-2)Man(a1-6)]Man(b1-4)GlcNAc(b1-4)GlcNAc. The gist of the method:
as §1

For assay [8], the target named is Gal(b1-3)GlcNAc(b1-3)Gal(b1-4)GlcNAc(b1-6)[Gal(b1-3)GlcNAc(b1-3)]Gal(b1-4)Glc. The method, boiled down: as §1
For a further assay, the target named is Gal3S(b1-3)GalNAc. The gist of the method:
as §1

The target in another assay is Gal3S(b1-3)GlcNAc. The gist of the method:
as §1

In a further assay the target is Gal3S(b1-4)Glc. The gist of the method:
as §1

Another assay deals with Gal3S(b1-4)Glc6S. The gist of the method:
as §1

Another assay addresses Gal3S(b1-4)GlcNAc6S. The gist of the method:
as §1

The target in the next assay is Gal4S6S(b1-4)GlcNAc. The gist of the method: as §1
For another assay, the target named is Gal6S(b1-4)Glc6S. The gist of the method: as §1
Assay [9] concerns the target GlcNAc(b1-2)Man(a1-3)[GlcNAc(b1-2)Man(a1-6)]Man(b1-4)GlcNAc(b1-4)GlcNAc. The method, boiled down: as §1
For assay [10], the target named is GlcNAc(b1-3)Gal(b1-4)GlcNAc(b1-3)Gal(b1-4)GlcNAc. The gist of the method:
as §1

Another assay deals with Neu5Ac(a2-3)Gal(b1-4)Glc. The gist of the method:
as §1

A further assay addresses Neu5Ac(a2-3)GalNAc. The method, boiled down:
as §1

Assay [11] concerns the target Neu5Ac(a2-6)Gal(b1-4)GlcNAc(b1-3)GalNAc. The method, boiled down:
as §1

A further assay has as its target Neu5Ac(a2-8)Neu5Ac. The gist of the method: as §1

Shown is part of a subset that was picked to be rich in the strongest signals.

B1: rAAL (Agrocybe aegerita), Q6WY08 (protein)
chain: MQGVNIYNISAGTSVDLAAPVTTGDIVTFFSSALNLNAGAGNPNNTTLNLFAENGAYLLHIAFRLQENVIIFNSRQPDGPWLVEQAVSDVANQFAGIDGKAMVTVFDHGDKYQVVINEKTVIQYTKQISGLTLSLSYNATEETSIFSTVVEAVTYTGLALEHHHHHH
Take B1: the “glycan array binding signal (z-score)” value is -0.123 in assay [1]; -0.131 in the assay with Fuc(a1-2)Gal6S(b1-4)Glc; -0.093 in [2]; -0.127 in assay [3]; -0.13 in assay [4]; -0.132 in assay [5]. Further, the “glycan array binding signal (z-score)” value with Gal(a1-3)Gal(b1-4)Glc was 1.02; with Gal(a1-4)Gal(b1-4)Glc, -0.133; in [6] it was 9.2; in assay [7], -0.072; in assay [8] it was 0.051; with Gal3S(b1-3)GalNAc, 14.6. In addition, the “glycan array binding signal (z-score)” value is 3.42 in the assay with Gal3S(b1-3)GlcNAc; 3.77 with Gal3S(b1-4)Glc; 4.38 in the assay with Gal3S(b1-4)Glc6S; 0.209 with Gal3S(b1-4)GlcNAc6S; -0.136 with Gal4S6S(b1-4)GlcNAc; -0.121 with Gal6S(b1-4)Glc6S. In addition, the “glycan array binding signal (z-score)” value in [9] is -0.127; in assay [10] it was -0.136; with Neu5Ac(a2-3)Gal(b1-4)Glc, 0.216; with Neu5Ac(a2-3)GalNAc, -0.131; in [11], 1.17; with Neu5Ac(a2-8)Neu5Ac, -0.125.

Values taken from the supplement of paper PMC8728848.
